A selection: hits, their analogues and other compounds. The true share with any hit is near 3.2%.
DYRK1A inh = Dyrk1A (rat) kinase inhibition. Q63470. ADP-Glo luminescence, NFATc1 peptide. inhibition, % at 12.5 µM. 310,000 tested, 0.43% active; in the data active means inhibition above about 50%
SMARCA2 act = SMARCA2 function activation, primary screen | activation, % at 9.1 µM | MG213 cells, MMTV-luciferase reporter, dexamethasone, overnight | 370,000 tested, 1% active; in the data active means activation above about 7.8%
esBAF inh = blocks esBAF chromatin remodeling in mouse ES cells; Bmi1-luciferase knock-in reporter, 24 h; 100% = twice the neutral-well signal; reporter increase, % at 12.5 µM; 350,000 tested, 2% active; AID 602393; in the data active means activation above about 40%; inconclusive means no clear call, values can overlap the other calls;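 further: a rise in the Bmi1 reporter signal indicates esBAF inhibition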
dFosB act = activators of mouse delta FosB homodimer; purified delta FosB, TAMRA-CDK5 oligo fluorescence polarization; percent of positive-control signal above neutral wells; activation, % at 25 µM; 340,000 tested, 0.99% active; AID 493131;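 active means mean activation above about 17%, with every replicate also reaching it, limit read from the data, passing the limit was not always enough; inconclusive means only one of the two conditions met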
Rtt109 Vps75 = inhibitors of Candida albicans Rtt109/Vps75 histone acetyltransferase; inhibition, % at 34.9 µM; Q5AAJ8; 330,000 tested, 0.16% active; purified Rtt109/Vps75, ThioGlo CoA-SH fluorescence, 4 h;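 active means inhibition of at least 50% in every replicate; inconclusive means best replicate reaches 50% inhibition but some replicates fall short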
CDK5 inh = inhibitors of human CDK5/p35 kinase; Recombinant CDK5/p35, ADP-Glo luminescence, 60 min; Q00535+Q15078; inhibition, % at 10 µM; AID 488839; 330,000 tested, 0.01% active;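 active means highest replicate inhibition of at least 50% and at least 75% of replicates reaching 50%; inconclusive means only one of the two criteria met; inactive means both criteria failed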
Target sequence (Q00535 whole entry, looked up): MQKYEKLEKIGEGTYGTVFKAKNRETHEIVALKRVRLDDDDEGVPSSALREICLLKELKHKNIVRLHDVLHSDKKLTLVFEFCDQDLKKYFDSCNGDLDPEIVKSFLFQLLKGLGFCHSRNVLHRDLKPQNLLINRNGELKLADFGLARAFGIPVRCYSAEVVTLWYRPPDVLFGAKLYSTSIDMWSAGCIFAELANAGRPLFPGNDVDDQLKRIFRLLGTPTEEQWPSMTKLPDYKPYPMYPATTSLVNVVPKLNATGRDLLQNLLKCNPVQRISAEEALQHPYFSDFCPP
Target sequence (Q15078 whole entry, looked up): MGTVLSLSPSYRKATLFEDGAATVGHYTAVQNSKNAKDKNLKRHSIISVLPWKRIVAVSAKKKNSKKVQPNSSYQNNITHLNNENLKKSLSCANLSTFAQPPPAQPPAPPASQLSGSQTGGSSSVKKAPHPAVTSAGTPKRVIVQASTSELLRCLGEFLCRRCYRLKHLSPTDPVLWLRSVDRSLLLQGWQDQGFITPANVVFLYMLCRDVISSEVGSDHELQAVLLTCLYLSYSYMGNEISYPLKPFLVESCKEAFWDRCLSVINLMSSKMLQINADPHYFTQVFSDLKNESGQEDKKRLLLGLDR
esBAF Ring1 qPCR = de-represses Ring1 in mouse ESCs, confirming esBAF inhibition | shares compounds with esBAF inh | mouse ESC E14, Ring1 mRNA RT-qPCR fold change | fold change at 33 µM | 550 tested, under 10 active;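 active means Ring1 gene expression raised more than 2-fold over untreated cells in both replicates at either tested dose; inconclusive means only one replicate above 2-fold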;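 further: Ring1 transcript normalised to actin housekeeping signal by TaqMan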
Fgf4 repress = esBAF inhibition confirmed by Fgf4 repression | shares compounds with esBAF inh | mouse ESC E14, Fgf4 mRNA qPCR fold change; active compounds read low | Fgf4 expression fold change at 33 µM | 550 tested, 4% active | AID 743177;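 active means Fgf4 expression under 0.8 fold of control in both repeat measurements at one or both tested doses; inconclusive means under 0.8 fold in just a single repeat measurement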;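 further: Fgf4 transcript normalised to actin in duplex TaqMan qPCR; cells exposed to compound for 24 h before lysis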
Bmi1 derepress = confirmation of esBAF inhibitors: Bmi1 de-repression in mouse ESCs; shares compounds with esBAF inh; mouse ESE14 ES cells, Bmi1 mRNA qPCR fold; active compounds read high; fold change at 33 µM; 550 tested, under 10 active; AID 743180;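 active means Bmi1 expression fold change above 6 at either tested concentration, seen in replicate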;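 further: higher fold means more Bmi1 de-repression and stronger esBAF inhibition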
A549 cytotox = cytotoxicity in A549 cells; 550 tested, under 10 active; shares compounds with esBAF inh; plate reader; cell viability change % (negative = cytotoxic), % at 25 µM, hits read low; call rule not given here
HepG2 tox SP = HepG2 cell cytotoxicity at single point; 550 tested, 4% active; shares compounds with esBAF inh; activity change, negative = inhibition, % at 25 µM; plate reader; active compounds read low; in the data active means activity change below about -50%
HEK293 cytotox SP = kills or reduces viability of HEK293 cells; HEK293 cytotoxicity, plate reader; activity change, negative = inhibition, % at 25 µM, hits read low; AID 743190; shares compounds with esBAF inh; 550 tested, 3% active; in the data active means activity change below about -38%, passing the limit was not always enough
A number is an active result; n = inactive; u = inconclusive; x = no result given.

SMILES	DYRK1A inh	SMARCA2 act	esBAF inh	dFosB act	Rtt109 Vps75	CDK5 inh	esBAF Ring1 qPCR	Fgf4 repress	Bmi1 derepress	A549 cytotox	HepG2 tox SP	HEK293 cytotox SP
CC1CCCC(C)N1C(=O)c1cc(-c2ccco2)on1 (configuration not stated)	n	n	n	n	n	n	x	x	x	x	x	x
COc1ccc(/C=C/C(=O)Oc2cccc(/C=N/NC(=O)Cc3ccc(Br)cc3)c2)cc1	n	n	63	n	n	n	n	u	n	n	n	n
COc1ccc2nc(C(c3ccc(C)cc3)n3c(-c4ccccc4Br)nc4ccccc43)[nH]c2c1 (configuration not stated)	x	n	u	x	x	x	n	n	n	n	n	n
C[C@H]1CN([C@@H](C)CO)C(=O)Cc2cc(NC(=O)Nc3ccc(F)cc3)ccc2O[C@H]1CN(C)C(=O)Nc1ccc(F)cc1	x	x	n	x	x	x	x	x	x	x	x	x
CC(=O)c1cnn(-c2ccccc2)c1C	n	n	n	n	n	n	x	x	x	x	x	x
C[C@H](CO)N1C[C@H](C)[C@H](CN(C)S(=O)(=O)c2cn(C)cn2)OCCCC[C@H](C)Oc2ccc(NC(=O)Nc3ccc4c(c3)OCO4)cc2C1=O	x	x	n	x	x	x	x	x	x	x	x	x
Fc1ccccc1NC(=S)N1CCC(c2ccccc2)C1 (configuration not stated)	n	n	82	n	n	n	n	n	n	n	n	n
Cc1ccc(NC(=O)C(=O)Nc2ccc(C)cn2)nc1	n	n	57	n	n	n	n	n	n	n	n	n
Cc1ccc(C)c(NC(=O)C2CC3CCC2C3)c1 (configuration not stated)	n	n	n	n	n	n	x	x	x	x	x	x
Cc1ccc(C(=O)Cc2ccccc2)c(O)c1	x	n	62	n	n	n	n	n	n	n	n	n
Cc1ccc(S(=O)(=O)Nc2ccc3c(c2)C(=O)N([C@H](C)CO)C[C@H](C)[C@@H](CN(C)S(C)(=O)=O)OCCCC[C@@H](C)O3)cc1	x	x	n	x	x	x	x	x	x	x	x	x
N/C(=N\OC(=O)CC1CCCCC1)c1ccccn1	n	n	82	n	x	n	n	u	n	n	n	n
COc1ccc(CN(C)C[C@H]2OCCCC[C@@H](C)Oc3ccc(NC(=O)Nc4cccc5ccccc45)cc3C(=O)N([C@H](C)CO)C[C@H]2C)cc1	x	x	n	x	x	x	x	x	x	x	x	x
CN(C)CCSc1nc(O)c(-c2ccccc2)c(=O)n1-c1ccccc1	n	n	n	n	n	n	x	x	x	x	x	x
Cc1nc(-c2ccc(Cl)cc2)sc1C1(C)CC(c2cccnc2)=NO1 (configuration not stated)	n	n	77	n	n	n	n	n	n	n	n	n
COc1cc(-c2cc(=O)c3c(O)cc(O)cc3o2)ccc1O	x	x	n	x	x	x	x	x	x	x	x	x
CN(C)c1ccc(CN(C(=O)c2cc3ccccc3oc2=O)C2CCS(=O)(=O)C2)cc1 (configuration not stated)	n	n	70	n	n	n	n	n	n	n	n	n
CCN(CC)S(=O)(=O)c1ccc2oc(Nc3ccc(OC)cc3OC)nc2c1	n	n	n	n	n	n	x	x	x	x	x	x
O=C(O)C[C@H]1C[C@@H]2c3cc(NC(=O)c4ccc5c(c4)OCO5)ccc3O[C@@H]2[C@@H](CO)O1	x	x	n	x	x	x	x	x	x	x	x	x
COCC(=O)N(C)C[C@@H]1Oc2ncc(C#Cc3ccccc3)cc2C(=O)N([C@@H](C)CO)C[C@H]1C	x	x	n	x	x	x	x	x	x	x	x	x
NC(=O)c1ccccc1-c1nc(-c2ccccc2)no1	n	n	74	n	n	n	n	n	n	n	n	n
CCC(=O)c1ccc(N2CCCCCC2)c(F)c1	n	n	73.7	n	n	n	n	n	n	n	n	n
Cc1cc(C)c2nc(-c3ccccc3)ccc2c1	x	n	63	x	x	x	n	u	n	n	n	n
C=CCn1cccc(C(=O)Nc2ccc(Cl)cc2)c1=O	n	n	62.8	n	n	n	n	n	n	n	n	n
Cc1cc(-c2cccc([N+](=O)[O-])c2)nc2ccccc12	n	n	x	n	n	n	x	x	x	x	x	x
SMILES	DYRK1A inh	SMARCA2 act	esBAF inh	dFosB act	Rtt109 Vps75	CDK5 inh	esBAF Ring1 qPCR	Fgf4 repress	Bmi1 derepress	A549 cytotox	HepG2 tox SP	HEK293 cytotox SP
N#C[C@H]1[C@@H](c2ccccc2)[C@H](CO)N1C(=O)CCN1CCCCC1	x	x	n	x	x	x	x	x	x	x	x	x
O=C(N[C@H]1CC[C@@H](CCNS(=O)(=O)c2ccc(Cl)cc2)O[C@@H]1CO)c1cnccn1	x	x	n	x	x	x	x	x	x	x	x	x
CN(C)c1ccc(N=Nc2ccccc2C(=O)OCC(=O)Nc2ccccc2C(F)(F)F)cc1	n	n	54	n	n	n	n	n	n	n	n	n
CC(C)(C)C(=O)N1CCN(c2nc3ccccc3s2)CC1	n	n	63.9	n	n	n	n	n	n	n	n	n
CC(=O)Oc1ccc(-c2csc(Nc3ccc(Cl)cn3)n2)cc1	n	n	59	n	n	n	n	n	n	n	n	n
Cc1ccc(-n2nnc(-c3cccnc3)n2)cc1	n	n	60	n	n	n	n	n	n	n	n	n
CCCc1nc2c3ccccc3ccn2c1Cc1ccc(C)cc1	x	n	101	x	x	x	n	n	n	n	-56	n
COc1cc(/C=C/c2nc3ccccc3c(=O)[nH]2)ccc1OC(F)F	n	n	55.5	n	n	n	n	n	n	n	n	n
CC(=O)c1ccc(NC(=O)C2CC(=O)N(Cc3ccccc3)C2)cc1 (configuration not stated)	n	n	56	n	n	n	n	n	n	n	n	n
Cc1ccc(NC(=O)C2CC3CCC2C3)c(Br)c1 (configuration not stated)	n	n	73	n	n	n	n	n	n	n	n	n
COC(=O)Cc1ccc(OCc2ccc(Cl)nc2)cc1	x	n	59.4	n	n	n	n	n	n	n	n	n
COCCN1CCn2c(nc3cc(NC(=O)c4cccs4)ccc32)C1	n	n	n	n	n	n	x	x	x	x	x	x
COc1cccc(OCc2cc(C(=O)N3CCN(C(C)=O)CC3)no2)c1	n	n	71	n	n	n	n	n	n	n	n	n
CC(=O)c1ccc(OCc2cc(C(=O)N(C)CC3COc4ccccc4O3)no2)cc1 (configuration not stated)	x	n	n	x	x	x	x	x	x	x	x	x
C(=NOCc1ccccc1)c1cccnc1	n	n	58.4	n	n	n	n	n	n	n	n	n
CC(C)C(NC(=O)c1cccs1)C(=O)NC1=NCCS1 (configuration not stated)	n	n	n	n	n	n	x	x	x	x	x	x
CO[C@@H](CN(C)Cc1cc(F)ccc1F)[C@@H](C)CN([C@H](C)CO)S(=O)(=O)c1ccc(C)cc1	x	x	n	x	x	x	x	x	x	x	x	x
c1ccc(Cn2cnc3ccccc32)cc1	n	n	106	n	n	n	n	n	n	n	n	n
